Laboratory results reported in PubChem BioAssay (NCATS).
Results filed as inconclusive are left out. Activity calls are given as the source filed them. Unless noted, calls follow the shape of the dose curve; as a rule, active = well fitted curve in the direction sought with a large enough effect; inconclusive = small, poorly fitted or top-dose-only effect, or another doubt; inactive = no such curve, though single readings can be large; an effect the other way counts as inactive or inconclusive.

Key:
[1] = biological target: Glucocorticoid receptor (Homo sapiens) (UniProt P04150); assay: GR-GFP Redistribution (AID 450;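 active = compounds whose dose series gives a full or clear partial fitted curve of increased nuclear translocation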; also: potency is read from the fitted curve at half-maximal effect); details: U2OS GR-GFP nuclear translocation, laser cytometry, 2 h
[2] = biological target: Glucocorticoid receptor (Homo sapiens) (UniProt P04150); assay: GR-EFC Redistribution (AID 451; calls by dose curve; also: potency is read from the fitted curve at half-maximal effect); details: CHO-K1 GR-EFC translocation, beta-gal luminescence, 2 h
How it was run: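 CHO-K1 cells expressing nuclear EA and GR-ED fragments of b-gal; compounds titrated up to 46 uM final, 2 h at 37 C. GR nuclear translocation read as complemented b-gal luminescence after 1 h RT detection.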

[3] = biological target: Mitogen-activated protein kinase 10 (Mus musculus) (UniProt Q61831); assay: JNK3 AlphaScreen Assay (AID 530; active = well fitted curve in either direction with a large enough effect, not every such curve was filed as active;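 also: kinase came from lysate of stimulated human HepG2 cells; signal reports phosphorylation of biotinylated GST-cJun 1-79 at Ser73 with 10 µM ATP; % is scaled to controls: 0 for no effect and ±100 for the full control effect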); details: JNK3 lysate, c-Jun phosphorylation; series mostly up to 57.1 µM
How it was run: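 HepG2 lysate (IL-1b/TNFa pre-activated) + biotin-GST-cJun 1-79 + anti-pSer73 cJun; cpd titration, 15 min RT; ATP 10 uM start; Tris pH 7.6, MgCl2, DTT, vanadate; beads in EDTA buffer; AlphaScreen.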

[4] = biological target: 3',5'-cyclic-AMP phosphodiesterase 4B (Homo sapiens) (UniProt Q07343); assay: qHTS Assay for Inhibitors of PDE-IV (AID 607; active = well fitted activation curve with a large enough effect in the main read-out, with a control signal flat, not every such curve was filed as active; also: % of control where 0% means no effect); details: HEK293 ACTOne CNG channel cells, membrane potential fluorescence; series mostly up to 22.9 µM
How it was run: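 Live HEK293 cells with a modified cyclic nucleotide-gated (CNG) channel report intracellular cAMP via membrane-potential dye fluorescence (ex 535/em 590 nm). Endogenous PDE-IV was targeted. Compounds were tested at up to 22.9 uM final; RO 20-1724 100 uM served as control.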

[5] = qHTS Assay for Lipid Storage Modulators (AID 1519; calls by dose curve; as to activity change, negative = inhibition: % is scaled to controls: 0 for no effect and ±100 for the full control effect); details: Drosophila S3 cells, BODIPY lipid droplet/cell ratio, laser cytometry, cells loaded with oleic acid; for activity change, negative = inhibition: at 57.5 µM (top of the series)
How it was run: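 Cells seeded at 5,000 per well were treated with compounds over a concentration series and loaded with oleic acid (400 uM, as added). Lipid droplet fluorescence (488 nm excitation, 500-530 nm channel) was read by laser-scanning cytometry and normalized to 20 uM Triacsin C.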

[6] = biological target: DNA dC->dU-editing enzyme APOBEC-3G (Homo sapiens) (UniProt Q9HC16); assay: qHTS for inhibitors of Vif-A3G interactions: Validation (AID 588379); details: Vif-A3G protein interaction assay; series mostly up to 46.1 µM; also: 0% is about no effect
How it was run: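 Yellow fluorescence (Ex 488, Em 500-530) of Vif-coexpressing HeLa A3G-eYFP cells, scanned by Acumen cytometer, reports blocked A3G degradation. Cells plated at 700/well overnight at 37 deg C before compound addition, then a further overnight compound incubation at 37 deg C.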

[7] = test system: Zika virus NS2B-NS3 protease; assay: Primary screen GU AMC qHTS for Zika virus inhibitors (AID 1347154); details: Zika NS2B-NS3 unlinked protease, AMC fluorogenic substrate; series mostly up to 54.1 µM; also: nearly all actives have a fitted effect of over 70% in size; also: potency is read from the fitted curve at half-maximal effect;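 as to activity change, negative = inhibition: 0% = no-inhibitor control and -100% = no-enzyme control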
How it was run: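 Unlinked Zika NS2B hydrophilic domain–NS3 protease complex at 25 nM in 10 mM Tris-HCl pH 8.0, 0.01% Tween 20, with an AMC peptide substrate. Fluorescence change (340/450 nm) over 15 min at room temperature, normalized to controls, fitted to 4-parameter Hill.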

[8] = Primary qHTS for small molecule stabilizers of the endoplasmic reticulum resident proteome: Secreted ER Calcium Modulated Protein (SERCaMP) assay (AID 1508630); details: SH-SY5Y GLuc-SERCaMP (Gaussia luciferase released on ER calcium loss) secretion, thapsigargin, luminescence; series mostly up to 38.4 µM; also: % is scaled to controls: 0 for no effect and ±100 for the full control effect
How it was run: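 The SH-SY5Y reporter protocol was run at 3 concentrations up to 38.3 uM (primary) or 11 concentrations (follow-up): 16 h compound, 100 nM thapsigargin for 4 h, then extracellular luciferase luminescence.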

[9] = biological target: Cytochrome P450 3A4 (Homo sapiens) (UniProt P08684); assay: qHTS Assay for Activators of Cytochrome P450 3A4 (AID 885); details: recombinant CYP3A4, Luciferin-PPXE luminescence, 60 min; series mostly up to 57.1 µM; also: nearly all actives have a fitted effect of over 65% in size
How it was run: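 Using 20nM recombinant human CYP3A4 in potassium phosphate (200mM), substrate Luciferin-PPXE at 25uM, luminescent luciferin detection followed a 60-min RT NADPH reaction; data scaled to 57 uM ketoconazole.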

[10] = biological target: Ubiquitin carboxyl-terminal hydrolase 1 (Homo sapiens) (UniProt O94782); assay: Inhibitors of USP1/UAF1: Pilot qHTS (AID 504865); details: purified USP1/UAF1, Ub-rhodamine cleavage fluorescence; series mostly up to 114 µM; also: nearly all actives have a fitted effect of over 35% in size; also: potency is read from the fitted curve at half-maximal effect
How it was run: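 1nM USP1/UAF1 + cpd, 15 min RT; start w/ Ub-Rho 150nM final; kinetic FL 480/540 nm, 6 reads q60 s. Buffer 50mM HEPES pH 7.8, 0.5mM EDTA, 1mM TCEP, 0.01% Tween-20, 0.1 mg/ml BSA.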

[11] = biological target: Cytochrome P450 1A2 (Homo sapiens) (UniProt P05177); assay: p450-cyp1a2 (AID 410; calls by dose curve; also: potency is read from the fitted curve at half-maximal effect;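 as to activity change, negative = inhibition: -100% = full effect of reference inhibitor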); details: recombinant CYP1A2, luciferin-ME demethylation, luminescence; series mostly up to 57 µM
How it was run: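 Read-out is luminescence from luciferin produced by CYP1A2 demethylation of Luciferin-ME (100uM, at Km). Detection reagent stopped the 60 min NADPH-dependent reaction; signals were normalized to 57 uM furafylline.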

[12] = biological target: Cytochrome P450 2C19 (Homo sapiens) (UniProt P33261); assay: qHTS Assay for Inhibitors and Substrates of Cytochrome P450 2C19 (AID 899); details: recombinant CYP2C19, luciferin-H EGE luminescence; series mostly up to 57.1 µM; also: potency is read from the fitted curve at half-maximal effect; nearly all actives have a fitted effect of over 60% in size
How it was run: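 Luminescent read-out of luciferin formed from Luciferin-H EGE (10uM, equal to KM). Enzyme 5nM in 50mM KPO4; compound added, 10 min at 37C, then NADPH regenerating system for 60 min at 37C. Full inhibition defined by 57uM ketoconazole.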

[13] = NFAT Signaling Pathway (AID 444; active = well fitted curve in either direction with a large enough effect, not every such curve was filed as active;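 also: carbachol stimulus at about its EC50 of 1 µM final; % is scaled to controls: 0 for no effect and ±100 for the full control effect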); details: Jurkat NFAT-bla M1, carbachol, beta-lactamase ratio, 5 h; at 38 µM (top of the series)
How it was run: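 Jurkat cells with NFAT-driven β-lactamase reporter and co-expressed M1 receptor, stimulated with carbachol (final 1 uM, ~EC50), compound titration, 5 h at 37 °C. CCF4 loaded 1 h at RT; 460/530 nm ratio gave %activity and AC50.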

[14] = biological target: Guanine nucleotide-binding protein G(i) subunit alpha-1 (Homo sapiens) (UniProt P63096); assay: qHTS Assay for Inhibitors of RGS12 GoLoco Motif Activity (Green Fluorophore) (AID 879); details: Galphai1/FITC-RGS12 GoLoco peptide, fluorescence polarization; series mostly up to 57.1 µM;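 also: 0% = labeled peptide with Gαi1 and full inhibition = labeled peptide alone without protein; negative values mean loss of peptide binding seen as reduced polarization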
How it was run: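 A drop in FITC polarization marked displacement of the FITC-tagged RGS12 GoLoco peptide (10 nM) from Gαi1 (50 nM). Compounds were incubated 10 min at room temperature in Tris pH 7.5 buffer containing 150 mM NaCl, 0.1 mM GDP and 0.05% NP40; unlabeled peptide titration served as control.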

[15] = biological target: Pyruvate kinase (Leishmania mexicana) (UniProt Q27686); assay: qHTS Validation Assay for Inhibitors of Leishmania Mexicana Pyruvate Kinase (AID 945);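 also: 0% = DMSO only neutral control wells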; details: purified L. mexicana pyruvate kinase, enzyme activity, E451W mutant enzyme; series mostly up to 57.5 µM
How it was run: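 The enzyme is a highly purified E451W mutant of LmPYK used at 0.2 nM. It converts 0.5 mM PEP and 0.1 mM ADP over 1 h at room temperature; product ATP is quantified by luciferase luminescence relative to DMSO controls.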

[16] = biological target: Pyruvate kinase PKM (Homo sapiens) (UniProt P14618); assay: qHTS Assay for Activators of Human Muscle Pyruvate Kinase (AID 954; active = well fitted curve in the direction sought with a large enough effect, not every such curve was filed as active;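 also: 0% = uninhibited enzyme and -100% = no enzyme or full thiadiazolimine inhibition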); details: purified human muscle pyruvate kinase, luciferase-coupled luminescence, 1 h; series mostly up to 57.5 µM
How it was run: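 Screening used highly purified human pyruvate kinase M2 under submaximal activity, with PEP at its Km and ADP below Km. After an hour at room temperature, ATP was read by luciferase luminescence.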

[17] = biological target: Alpha-galactosidase A (Homo sapiens) (UniProt P06280); assay: Counterscreen for Glucocerebrosidase Inhibitors: qHTS Assay for Human alpha-Galactosidase at pH 4.5 (AID 992); details: purified enzyme, fluorogenic substrate; series mostly up to 76.9 µM; also: 0% is about no effect
How it was run: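 Each compound is preincubated briefly with 2 nM enzyme before substrate addition (80 uM); plates then sit 20 min at ambient temperature, are quenched with 1M NaOH/1M glycine, and read fluorometrically.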

[18] = biological target: alpha-glucosidase (Oryza sativa, rice) (UniProt Q653V4); assay: Counterscreen for Glucocerebrosidase Inhibitors: qHTS Assay for Rice alpha-Glucosidase at pH 5.0 (AID 997); details: rice alpha-glucosidase enzyme activity; series mostly up to 76.9 µM;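 also: 0% = full activity with enzyme and -100% = basal without enzyme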
How it was run: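 Endpoint fluorogenic assay at pH 5.0: compounds (0.7 nM to 77 uM) titrated against 4 nM rice enzyme and 400 uM 4-MU-alpha-glucoside for 20 min at room temperature; NaOH/glycine stop, read ex 365/em 440 nm, Hill-fitted AC50.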

[19] = measured here: cell count channel max response
[20] = measured here: lipid channel max response

Chain of DNA dC->dU-editing enzyme APOBEC-3G (Homo sapiens) (Q9HC16 whole entry, looked up): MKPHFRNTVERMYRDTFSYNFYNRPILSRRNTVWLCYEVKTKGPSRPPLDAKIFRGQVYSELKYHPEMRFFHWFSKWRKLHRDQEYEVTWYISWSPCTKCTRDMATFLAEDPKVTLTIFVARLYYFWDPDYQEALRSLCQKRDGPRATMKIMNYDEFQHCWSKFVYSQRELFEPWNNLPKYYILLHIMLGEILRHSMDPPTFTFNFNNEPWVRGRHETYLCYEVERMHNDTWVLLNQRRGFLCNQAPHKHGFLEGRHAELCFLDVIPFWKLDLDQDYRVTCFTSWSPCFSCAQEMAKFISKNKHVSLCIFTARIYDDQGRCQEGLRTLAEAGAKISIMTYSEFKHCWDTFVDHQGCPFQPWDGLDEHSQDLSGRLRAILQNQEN
Chain of Cytochrome P450 3A4 (Homo sapiens) (P08684 whole entry, looked up): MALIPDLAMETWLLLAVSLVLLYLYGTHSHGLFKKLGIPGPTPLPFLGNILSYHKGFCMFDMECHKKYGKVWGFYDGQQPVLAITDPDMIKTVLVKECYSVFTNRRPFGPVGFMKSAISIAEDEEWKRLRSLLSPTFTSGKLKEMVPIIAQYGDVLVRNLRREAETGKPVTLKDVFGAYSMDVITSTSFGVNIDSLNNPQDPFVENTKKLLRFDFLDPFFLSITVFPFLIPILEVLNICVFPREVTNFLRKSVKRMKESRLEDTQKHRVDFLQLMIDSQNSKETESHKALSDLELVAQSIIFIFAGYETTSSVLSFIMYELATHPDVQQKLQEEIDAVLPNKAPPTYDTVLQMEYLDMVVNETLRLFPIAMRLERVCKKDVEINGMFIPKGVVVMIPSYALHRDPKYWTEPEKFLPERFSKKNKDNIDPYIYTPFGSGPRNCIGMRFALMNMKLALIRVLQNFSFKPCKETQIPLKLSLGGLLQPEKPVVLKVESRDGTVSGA
Chain of Ubiquitin carboxyl-terminal hydrolase 1 (Homo sapiens) (O94782 whole entry, looked up): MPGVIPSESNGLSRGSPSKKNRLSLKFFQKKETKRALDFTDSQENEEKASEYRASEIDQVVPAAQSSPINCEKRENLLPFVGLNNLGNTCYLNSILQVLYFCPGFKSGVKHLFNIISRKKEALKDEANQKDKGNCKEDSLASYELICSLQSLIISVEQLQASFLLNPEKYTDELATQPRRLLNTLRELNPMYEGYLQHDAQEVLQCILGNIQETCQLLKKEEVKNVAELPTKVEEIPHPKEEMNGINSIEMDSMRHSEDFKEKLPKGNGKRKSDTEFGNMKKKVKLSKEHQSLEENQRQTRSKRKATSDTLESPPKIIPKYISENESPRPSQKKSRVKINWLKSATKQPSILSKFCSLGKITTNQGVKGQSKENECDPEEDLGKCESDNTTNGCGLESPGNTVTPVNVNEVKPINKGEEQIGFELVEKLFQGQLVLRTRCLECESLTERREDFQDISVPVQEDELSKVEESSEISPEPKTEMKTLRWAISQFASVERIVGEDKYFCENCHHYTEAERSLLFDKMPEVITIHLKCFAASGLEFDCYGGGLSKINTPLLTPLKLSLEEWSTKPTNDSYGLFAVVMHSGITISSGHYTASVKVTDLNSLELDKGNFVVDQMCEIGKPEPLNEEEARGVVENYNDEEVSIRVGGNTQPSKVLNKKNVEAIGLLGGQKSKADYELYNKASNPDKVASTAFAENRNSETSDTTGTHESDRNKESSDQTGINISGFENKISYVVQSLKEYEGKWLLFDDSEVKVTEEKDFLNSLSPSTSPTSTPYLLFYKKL
Chain of Glucocorticoid receptor (Homo sapiens) (P04150 whole entry, looked up, the tested form may be a part): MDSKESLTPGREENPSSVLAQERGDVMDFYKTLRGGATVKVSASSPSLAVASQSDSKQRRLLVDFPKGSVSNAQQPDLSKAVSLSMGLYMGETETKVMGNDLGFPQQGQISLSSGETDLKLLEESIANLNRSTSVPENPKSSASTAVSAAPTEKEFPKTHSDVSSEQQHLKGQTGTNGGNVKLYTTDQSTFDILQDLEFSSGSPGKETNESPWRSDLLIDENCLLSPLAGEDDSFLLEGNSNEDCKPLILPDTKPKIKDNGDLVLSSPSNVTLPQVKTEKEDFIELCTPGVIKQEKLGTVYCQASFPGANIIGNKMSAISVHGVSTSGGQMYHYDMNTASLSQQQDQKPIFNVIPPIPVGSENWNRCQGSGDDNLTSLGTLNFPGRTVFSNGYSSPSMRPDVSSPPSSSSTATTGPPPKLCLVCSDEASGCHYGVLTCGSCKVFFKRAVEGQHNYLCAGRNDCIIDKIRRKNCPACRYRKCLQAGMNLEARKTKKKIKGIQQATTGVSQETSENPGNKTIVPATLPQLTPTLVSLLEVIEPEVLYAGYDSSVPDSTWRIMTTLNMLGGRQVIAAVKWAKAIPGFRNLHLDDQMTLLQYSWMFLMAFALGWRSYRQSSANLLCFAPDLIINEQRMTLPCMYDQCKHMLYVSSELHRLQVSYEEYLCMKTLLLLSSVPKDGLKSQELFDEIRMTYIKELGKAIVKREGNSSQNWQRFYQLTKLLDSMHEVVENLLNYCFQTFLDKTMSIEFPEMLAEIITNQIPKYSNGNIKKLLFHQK
Chain of 3',5'-cyclic-AMP phosphodiesterase 4B (Homo sapiens) (Q07343 whole entry, looked up): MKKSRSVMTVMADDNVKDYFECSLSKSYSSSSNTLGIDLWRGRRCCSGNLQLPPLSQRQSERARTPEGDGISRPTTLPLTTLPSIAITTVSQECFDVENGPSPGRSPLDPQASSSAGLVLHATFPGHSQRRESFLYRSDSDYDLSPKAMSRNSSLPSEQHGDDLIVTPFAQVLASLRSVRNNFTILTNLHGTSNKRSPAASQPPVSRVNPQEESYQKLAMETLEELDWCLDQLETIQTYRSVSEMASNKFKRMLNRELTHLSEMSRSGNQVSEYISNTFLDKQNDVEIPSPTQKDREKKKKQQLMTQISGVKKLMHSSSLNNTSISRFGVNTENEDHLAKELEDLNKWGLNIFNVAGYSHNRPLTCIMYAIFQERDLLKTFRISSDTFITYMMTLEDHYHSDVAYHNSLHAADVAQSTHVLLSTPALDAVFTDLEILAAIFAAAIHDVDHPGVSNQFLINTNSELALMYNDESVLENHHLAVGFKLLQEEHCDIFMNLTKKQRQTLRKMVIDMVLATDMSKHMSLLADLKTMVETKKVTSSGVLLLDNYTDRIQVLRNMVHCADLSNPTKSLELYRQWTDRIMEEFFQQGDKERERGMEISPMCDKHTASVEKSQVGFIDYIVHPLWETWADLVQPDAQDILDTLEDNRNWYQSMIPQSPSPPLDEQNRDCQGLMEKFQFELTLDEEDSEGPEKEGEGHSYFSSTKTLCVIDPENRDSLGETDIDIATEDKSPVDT
Chain of Cytochrome P450 1A2 (Homo sapiens) (P05177 whole entry, looked up): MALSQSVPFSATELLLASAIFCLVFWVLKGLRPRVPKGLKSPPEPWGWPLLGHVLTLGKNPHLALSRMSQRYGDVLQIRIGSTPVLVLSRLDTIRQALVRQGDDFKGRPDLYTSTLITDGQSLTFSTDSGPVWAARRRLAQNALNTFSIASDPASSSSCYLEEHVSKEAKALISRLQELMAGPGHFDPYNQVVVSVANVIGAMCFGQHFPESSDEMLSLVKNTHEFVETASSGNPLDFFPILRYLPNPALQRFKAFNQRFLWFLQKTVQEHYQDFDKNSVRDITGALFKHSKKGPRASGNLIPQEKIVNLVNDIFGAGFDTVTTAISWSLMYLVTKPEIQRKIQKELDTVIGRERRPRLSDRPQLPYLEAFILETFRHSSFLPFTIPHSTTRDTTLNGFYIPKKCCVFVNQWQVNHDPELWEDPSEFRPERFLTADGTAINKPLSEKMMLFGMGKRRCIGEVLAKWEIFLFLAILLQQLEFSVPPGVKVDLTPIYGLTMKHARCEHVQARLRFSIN
Chain of Pyruvate kinase PKM (Homo sapiens) (P14618 whole entry, looked up): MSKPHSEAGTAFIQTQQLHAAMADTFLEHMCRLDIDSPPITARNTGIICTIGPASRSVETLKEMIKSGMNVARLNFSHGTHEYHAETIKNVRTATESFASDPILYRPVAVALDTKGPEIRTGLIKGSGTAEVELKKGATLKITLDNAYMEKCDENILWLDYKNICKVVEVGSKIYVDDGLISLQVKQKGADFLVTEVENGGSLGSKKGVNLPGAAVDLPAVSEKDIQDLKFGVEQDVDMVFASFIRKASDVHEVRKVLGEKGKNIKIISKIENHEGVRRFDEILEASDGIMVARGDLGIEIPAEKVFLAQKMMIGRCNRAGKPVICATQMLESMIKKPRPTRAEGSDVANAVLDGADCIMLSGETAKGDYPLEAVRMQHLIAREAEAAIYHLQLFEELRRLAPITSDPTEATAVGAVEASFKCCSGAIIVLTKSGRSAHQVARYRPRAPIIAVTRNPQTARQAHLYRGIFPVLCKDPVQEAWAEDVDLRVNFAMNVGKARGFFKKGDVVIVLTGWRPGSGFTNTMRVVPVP
Chain of Pyruvate kinase (Leishmania mexicana) (Q27686 2-499 E452W): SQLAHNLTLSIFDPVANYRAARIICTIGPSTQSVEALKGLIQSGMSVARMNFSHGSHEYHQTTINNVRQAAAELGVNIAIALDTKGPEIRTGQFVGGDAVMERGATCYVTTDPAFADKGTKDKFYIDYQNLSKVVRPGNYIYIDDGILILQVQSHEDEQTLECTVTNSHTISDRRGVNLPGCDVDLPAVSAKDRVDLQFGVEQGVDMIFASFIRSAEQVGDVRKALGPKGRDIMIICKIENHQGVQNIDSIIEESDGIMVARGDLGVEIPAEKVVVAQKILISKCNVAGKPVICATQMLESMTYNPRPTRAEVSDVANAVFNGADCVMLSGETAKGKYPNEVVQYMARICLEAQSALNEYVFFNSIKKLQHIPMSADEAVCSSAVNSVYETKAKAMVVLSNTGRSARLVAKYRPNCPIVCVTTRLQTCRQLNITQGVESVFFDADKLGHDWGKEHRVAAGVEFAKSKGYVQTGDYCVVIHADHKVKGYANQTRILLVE

CC(=O)O[C@H]1C[C@H]2CC[C@@H]3[C@H]4C[C@@H]([N+]5(C)CCCCC5)[C@@H](OC(C)=O)[C@]4(C)CC[C@@H]3[C@@]2(C)C[C@@H]1[N+]1(C)CCCCC1
-19.7%: max response [5, 19]
inactive: Potency [1] > 46 µM | Potency [2] > 46 µM | Potency [3] | Potency [4] | activity change, negative = inhibition [5] -5.08% | Potency [6] | Potency [7] | Potency [8]
-24.4%: max response [5, 20]

CC(=O)OCCNC(=O)c1cccnc1
15.6%: max response [5, 19]
inactive: Potency [1] > 46 µM | Potency [2] > 46 µM | Potency [3] | Potency [9] | activity change, negative = inhibition [5] 8.28% | Potency [10] | Potency [6] | Potency [7] | Potency [8]
27.8%: max response [5, 20]

CC(C)C[C@H](NC(=O)N1CCCCCC1)C(=O)N[C@H](Cc1cn(C)c2ccccc12)C(=O)N[C@H](Cc1ccccn1)C(=O)O
14.7%: max response [5, 19]
inactive: Potency [1] > 46 µM | Potency [2] > 46 µM | Potency [3] | Potency [4] | Potency [9] | activity change, negative = inhibition [5] -4.14% | Potency [10] | Potency [6] | Potency [7] | Potency [8]
9.02%: max response [5, 20]

CCCCCCCCCC(=O)O[C@H](CC(=O)O)C[N+](C)(C)C
inactive: Potency [1] > 46 µM | Potency [2] > 46 µM | Potency [3] | activity change, negative = inhibition [5] 3.92% | Potency [10] | Potency [6] | Potency [7] | Potency [8]
-1.87%: max response [5, 20]
-0.114%: max response [5, 19]

NC1(C(=O)O)C[C@H](C(=O)O)[C@H](C(=O)O)C1 (stereo partly specified)
active: Potency [12] 0.398 µM
14.8%: max response [5, 20]
inactive: Potency [11] | Potency [1] > 46 µM | Potency [2] > 46 µM | Potency [3] | Potency [4] | activity change, negative = inhibition [5] 1.98% | Potency [6] | Potency [7] | Potency [8]
12.8%: max response [5, 19]

O=C(O)c1c2ccccc2cc2ccccc12
24.6%: max response [5, 19]
active: Potency [11] 0.2 µM | Potency [7] 26.7 µM
34.2%: max response [5, 20]
inactive: Potency [3] | activity change, negative = inhibition [5] 8.27% | Potency [10] | Potency [6] | Potency [8]

O=C(O)/C=C1\CCCc2ccccc2[C@H]1O
20.5%: max response [5, 19]
25.8%: max response [5, 20]
inactive: Potency [1] > 46 µM | Potency [2] > 46 µM | Potency [3] | activity change, negative = inhibition [5] 4.3% | Potency [10] | Potency [6] | Potency [7] | Potency [8]

Cc1ccc(-c2nn(C(C)(C)C)c3ncnc(N)c23)cc1
inactive: Potency [7] | Potency [8]

Cc1sc(N)c(C(=O)c2cccc(C(F)(F)F)c2)c1C
active: Potency [11] 15.8 µM | Potency [10] 50.1 µM
inactive: Potency [1] > 46 µM | Potency [2] > 46 µM | Potency [9] | Potency [6] | Potency [7] | Potency [8]

CCCCCCCCCCCCCCCC(=O)N[C@H](CN1CCOCC1)[C@H](O)c1ccccc1
inactive: activity change, negative = inhibition [7] 6.98% [at 6.83 µM] | activity change, negative = inhibition [8] 2.84% [at 3.88 µM]

NCCNS(=O)(=O)c1cccc2cnccc12
inactive: Potency [11] | activity change, negative = inhibition [13] -13.5% | Potency [1] > 46 µM | Potency [2] > 46 µM | Potency [3] | Potency [4] | outcome [14] | Potency [9] | Potency [15] | outcome [16] | outcome [17] | outcome [18] | Potency [6] | Potency [7] | Potency [8]
